PubChem BioAssay AID1745850 (National Center for Advancing Translational Sciences (NCATS), 2022)
Among all 2,100 compounds or so, about 260 (12%) were called active. About 58% were inconclusive and are not listed. Some of the results follow. Unmarked numbers belong to inactive results. The call rests on the fitted dose curve; in most records, active means well fitted cell-killing curve with a large enough effect; inconclusive means small, poorly fitted or top-dose-only effect, or effect the other way; inactive means flat fitted curve, though single readings scatter.

Assay: Viability Counterscreen for Confirmatory qHTS for Inhibitors of ATXN expression; further: nearly all actives have a fitted effect of over 50% in size
Details: HEK-293 ATXN2-luc cells viability, CellTiter-Fluor, 24 h; activity change, negative = cytotoxicity: at the top concentration
Method in brief: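 Cells with an ATXN2-luciferase reporter were dosed in a dilution series for 24 h at 37 degrees C. Viability was read first with Gly-Phe-AFC at 25 uM final (fluorescence, ex 405/em 540), then SteadyGlo luminescence. Medium-only wells defined 100% inhibition.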
Potency means the concentration at half of the fitted maximal effect.

| SMILES | activity change, negative = cytotoxicity | Potency |
| --- | --- | --- |
| COc1ccc(C(=O)/C=C/c2ccc(OC3CSC3)cc2)cc1OC | -2.31% |  |
| COC(=O)COc1ccc(-c2nccc(-c3ccccn3)n2)cc1 | 0.594% |  |
| COc1ccc(/C=C/C(=O)Nc2cccc(S(=O)(=O)N3CCCC3)c2)cc1OC | -3.83% |  |
| COc1ccc(O)c(/C=N/NC(=O)c2ccc(OCc3cccc(Br)c3)cc2)c1 | -21.1% |  |
| COC1=C(c2ccccc2)C(=O)c2ccccc2C1=O | -26.8% |  |
| Cc1ccc(OCC(O)Cn2c(=N)n(CCN3CCCCC3)c3ccccc32)cc1 (configuration not stated) |  | 22.4 µM (active) |
| CCCCCC(=O)N/N=C(\C)c1ccccn1 | -17.7% |  |
| Cc1noc2ncnc(N3CCN(c4cccc(Cl)c4)CC3)c12 | -18.7% [at 57.5 µM] |  |
| C/C(=N\NC(=O)c1cc(-c2cccnc2)nc2ccccc12)c1ccc(O)cc1O |  | 11.2 µM (active) |
| COC(=O)c1c(NC(=O)c2ccc([N+](=O)[O-])o2)sc2c1CCN(C(C)C)C2 |  | 28.2 µM (active) |
| CCN(Cc1ccccc1)S(=O)(=O)c1ccc(C(=O)Nc2nnc(C3CC3)o2)cc1 | -14.9% |  |
| CN(CCc1ccccc1)c1cc2c(c3c1ccn3C)C1CCC2O1 (configuration not stated) | -26.3% [at 57.5 µM] |  |
| CCOc1cc(/C=N/Nc2cc(C)nc(-n3nc(C)cc3C)n2)ccc1O |  | 3.98 µM (active) |
| Cc1ccc(Sc2nnc(Cc3ccccc3)c3ccccc23)cc1 | -20.7% [at 57.5 µM] |  |
| Cc1ccc(/C=C2/SC(=S)N(CCCC(=O)Nc3ccc(O)cc3)C2=O)cc1 |  | 28.2 µM (active) |
| Cc1ccc(Nc2c(-c3ccccn3)nc3cc(C)ccn23)cc1 |  | 10 µM (active) |
| COc1ccc2nc(C)c3c(c2c1)OC(C(C)(Cl)Br)C3 (configuration not stated) | -19.2% |  |
| COc1cc2cc(C(=O)NC(C)c3cccc4ccccc34)c(N)nc2cc1OC (configuration not stated) | -8.62% |  |
| COc1cc(C#Cc2c(-c3cncn3C)n(C)c3ccc(-c4cnc(OC)nc4)cc23)cc(OC)c1 | -4.58% |  |
| Cc1nnc(SC(C)C(=O)Nc2ccc(Cl)cn2)n1Cc1ccccc1 (configuration not stated) | -12.7% [at 57.5 µM] |  |
| CC1(C)Cc2ccccc2C2=NNC(=O)C2=N1 |  | 28.2 µM (active) |

| SMILES | activity change, negative = cytotoxicity | Potency |
| --- | --- | --- |
| COc1ccc(-c2cc(CNc3nc(NC(C)C)nc4cc(-c5ccccc5)sc34)on2)cc1 |  | 22.4 µM (active) |
| CC(Sc1ccc(Cl)cc1)C(=O)NNC(=O)c1ccccc1O (configuration not stated) | -10% |  |
| CC1(C)Cc2c(sc(NC(=O)c3ccc(C(=O)c4ccccc4)cc3)c2C(N)=O)C(C)(C)N1 |  | 28.2 µM (active) |
| Cn1c(=O)c2c(nc(SCCN3CCOCC3)n2Cc2cccc3ccccc23)n(C)c1=O | -9.68% |  |
| Cc1cccc(OCCSc2nc3ncnc(N)c3[nH]2)c1 | -9.99% [at 57.5 µM] |  |
| CCc1nc2ccccc2c(C(=O)OCC(=O)Nc2ccc(NC(C)=O)cc2)c1C | -22.7% |  |
| COc1ccc(OC)c(C(=O)/C=C/c2ccccc2C(F)(F)F)c1 | -23.1% |  |
| CC1(C)Cc2c(c(N3CCOCC3)nc3sc4c(NN)ncnc4c23)CS1 |  | 25.1 µM (active) |
| CCN1CCS/C1=C\C=C\C1=[N+](CC)CCS1 |  | 25.1 µM (active) |
| CCCCNCCCOc1cccc(Cl)c1Cl | -20.9% [at 57.5 µM] |  |
| Cc1ccc(C)c(OCCCC(=O)Nc2nccs2)c1 | -9.55% [at 57.5 µM] |  |
| COC(=O)Cc1[nH]n(-c2nc3ccccc3s2)c(=O)c1C(C)=Nc1ccc(C)cc1 | -25% [at 57.5 µM] |  |
| O=C(C(Br)=Cc1ccccc1)c1ccccc1 |  | 7.94 µM (active) |
| COc1ccc(OCc2cccc(C(=O)Nn3cc([N+](=O)[O-])cn3)c2)cc1 | -7.7% |  |
| O=C(/C=C/Nc1ccc(S(=O)(=O)Nc2ncccn2)cc1)c1ccc(Cl)c(Cl)c1 | -21.3% [at 57.5 µM] |  |
| COc1ccc(N2C3=C(CC4=C2CC(C)(C)CC4=O)C(=O)CC(C)(C)C3)cc1 | -22% |  |
| CC(C)(C)c1ccc(Oc2ccc(N)cn2)cc1 | -2.49% [at 57.5 µM] |  |
| O=C(CNC(=O)C1COc2ccccc2O1)N/N=C/c1ccc(O)cc1O (configuration not stated) | -22.9% |  |
| CCOC(=O)Oc1c(OC)cc(C(=O)O[C@@H]2C[C@@H]3CN4CCc5c([nH]c6cc(OC)ccc56)[C@H]4C[C@@H]3[C@H](C(=O)OC)[C@H]2OC)cc1OC | -26.2% [at 57.5 µM] |  |
| CCCCC(=O)NC(c1ccc(N(CC)CC)cc1)c1ccc2cccnc2c1O (configuration not stated) | -19.4% |  |
| CCC(C)(C)c1ccc(OCCCC[n+]2ccccc2)c(C(C)(C)CC)c1 | -22% |  |

| SMILES | activity change, negative = cytotoxicity | Potency |
| --- | --- | --- |
| CC(=O)Nc1ccc(CNc2nc3cc(-c4ccccc4C)sc3c(=O)n2C)cc1 | -25% [at 57.5 µM] |  |
| CC(C)C(=O)Nc1ccc(C(=O)N/N=C/c2cc(Br)cc(Br)c2O)cc1 |  | 28.2 µM (active) |
| COc1ccc(C(=O)N/N=C/c2ccc(N(C)c3ccccc3)cc2)cc1 | 8.41% |  |
| Nc1nc(NCCCN2CCOCC2)nc(Nc2cccc(Cl)c2)c1[N+](=O)[O-] | -23% |  |
| Cc1onc(-c2ccccc2)c1C(=O)N/N=C/c1c[nH]c2ccccc12 | -15.8% [at 57.5 µM] |  |
| Cc1cc2c(c(/C=C/C(=O)c3ccccc3)c1)OC1(C=C2)Oc2ccccc2C(=O)N1C (configuration not stated) |  | 25.1 µM (active) |
| O=C1c2cccc3cc([N+](=O)[O-])cc(c23)C(=O)N1CCN1CCCC1 |  | 3.16 µM (active) |
| CC1CCCN(S(=O)(=O)c2ccc(C(=O)Nc3nnc(-c4ccccc4Cl)o3)cc2)C1 (configuration not stated) | -17.5% |  |
| CCOCCn1ccc2c(OCC(=O)Nc3ccc(OC)c(OC)c3)cccc2c1=O | -12% |  |
| Cc1nc(N2CCN(Cc3ccc4c(c3)OCO4)CC2)c2oc3ccccc3c2n1 | -27% |  |
| COc1nn(-c2ccccc2)c(=O)c(Cl)c1Cl |  | 2.82 µM (active) |
| Cc1cc(O)c(C(C)C)cc1N=Cc1ccc(N(C)C)cc1 | -5.37% |  |
| Cc1nc(-c2cccc(NC(=O)c3cccc(S(=O)(=O)N4CCCC4)c3)c2)cs1 |  | 28.2 µM (active) |
| Cn1nccc1C(=O)N1CCCC(C(=O)c2cccc3ccccc23)C1 (configuration not stated) | -20.1% [at 57.5 µM] |  |
| CCOC(=O)c1cnc(-n2nc(C)cc2C)nc1NC1CCCC1 | -24.9% |  |
| CCn1c(C)cc(C(=O)COC(=O)c2ccccc2[N+](=O)[O-])c1C | -10.5% [at 57.5 µM] |  |
| COC(=O)C(Cc1ccc(O)cc1)NC(=O)C(C)Oc1ccccc1 (configuration not stated) | -13.2% [at 57.5 µM] |  |
| CCOC(=O)c1c(NC(=O)COC(=O)Cn2cnc3ccccc32)sc(C)c1C | -16.8% [at 57.5 µM] |  |
| COc1cc(/C=C2\COC/C(=C\c3cc(OC)c(OC)c(OC)c3)C2=O)cc(OC)c1OC |  | 1.78 µM (active) |
| O=C(N/N=C/c1ccccc1O)/C(=C/c1ccccc1)CCO | -4.41% |  |
